Structures can show the parent of a compound that is named as a salt. ± gives the standard deviation.
Columns and labels:
Jurkat [1] = assay: mean cell size (FSC-A) relative to DMSO control (fraction of control); higher = larger cells; settings: 48 h
Method in brief: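 Jurkat cells at 600 cells/µl were incubated for 1 h and then treated for 48h with the Enzo Screen-Well FDA Approved Drug Library v2.0 at 25µM, with DMSO at 0.9% (v/v) final. Compounds that reduced counts below 20% of controls were retested in 10-fold dilutions down to 25nM. Cell count and mean cell size, taken as forward scatter area, were measured by flow cytometry relative to solvent-only controls. Each plate carried 6-12 controls, and values are means of 3 biological replicates.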

Jurkat [2] = assay: cell count relative to DMSO control (fraction of control); higher = more cells (less growth inhibition); settings: 48 h

O=C1CCCC(=O)C1C(=O)c1ccc(C(F)(F)F)cc1[N+](=O)[O-] [Nitisinone] (concentration: 25 µM)
mean cell size (Jurkat [1]): 0.938 ± 0.017
cell count (Jurkat [2]): 0.936 ± 0.1

CCOC(=O)[C@H](CCc1ccccc1)N[C@@H](C)C(=O)N1Cc2ccccc2C[C@H]1C(=O)O [Quinapril·HCl] (concentration: 25 µM)
mean cell size (Jurkat [1]): 0.998 ± 0.022
cell count (Jurkat [2]): 1.01 ± 0.11

CC[C@@H]1/C=C(\C)C[C@H](C)C[C@H](OC)[C@H]2O[C@@](O)(C(=O)C(=O)N3CCCC[C@H]3C(=O)O[C@H](/C(C)=C/[C@@H]3CC[C@H](Cl)[C@H](OC)C3)[C@H](C)[C@@H](O)CC1=O)[C@H](C)C[C@@H]2OC [Pimecrolimus] (concentration: 25 µM)
mean cell size (Jurkat [1]): 0.822 ± 0.021
cell count (Jurkat [2]): 0.692 ± 0.099

CC(O)(P(=O)(O)O)P(=O)(O)O [Etidronate Disodium] (concentration: 25 µM)
mean cell size (Jurkat [1]): 1 ± 0.052
cell count (Jurkat [2]): 0.595 ± 0.17

CCC[C@@H]1C[C@@H](C(=O)N[C@@H]([C@H]2O[C@H](SC)[C@H](O)[C@@H](O)[C@H]2O)[C@H](C)Cl)N(C)C1 [Clindamycin·HCl] (concentration: 25 µM)
mean cell size (Jurkat [1]): 1.07 ± 0.062
cell count (Jurkat [2]): 0.805 ± 0.14

CN1CCN(C2=Nc3cc(Cl)ccc3Nc3ccccc32)CC1 [Clozapine] (concentration: 25 µM)
mean cell size (Jurkat [1]): 0.966 ± 0.025
cell count (Jurkat [2]): 0.494 ± 0.17

C=CC1=C(C(=O)O)N2C(=O)[C@@H](NC(=O)/C(=N\OCC(=O)O)c3csc(N)n3)[C@H]2SC1 [Cefixime] (concentration: 25 µM)
mean cell size (Jurkat [1]): 0.977 ± 0.018
cell count (Jurkat [2]): 0.846 ± 0.069

CCCCc1nc(Cl)c(CO)n1Cc1ccc(-c2ccccc2-c2nnn[nH]2)cc1 [Losartan Potassium] (concentration: 25 µM)
mean cell size (Jurkat [1]): 0.922 ± 0.041
cell count (Jurkat [2]): 0.418 ± 0.1
